Only a selection was taken, and hits are over-represented in it overall.
CBX7 inh – inhibitors of human CBX7 binding to H3K27me3 peptide | normalised signal (fraction of DMSO) (no concentration beside the values) | 66,000 compounds, 1.1% hits | AlphaScreen His6-CBX7 / biotin-H3K27me3 peptide binding; stronger effect = lower value | AID 1224903; in the data active = normalised signal below about 0.5
Target sequence (O95931 whole entry, looked up): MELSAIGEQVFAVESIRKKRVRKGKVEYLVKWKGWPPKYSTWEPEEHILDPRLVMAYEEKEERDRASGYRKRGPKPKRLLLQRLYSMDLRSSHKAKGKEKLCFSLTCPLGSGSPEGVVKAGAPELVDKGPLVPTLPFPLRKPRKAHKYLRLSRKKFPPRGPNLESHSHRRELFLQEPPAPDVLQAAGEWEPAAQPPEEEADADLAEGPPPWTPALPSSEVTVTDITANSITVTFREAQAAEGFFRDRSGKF
Each line names hits and unclear results; the compound was inactive in the other large screens.

COc1ccc(CCNc2oc(COc3ccc(Cl)cc3)nc2C#N)cc1	none
Cc1cc(C(=O)NCc2ccccc2)n(-c2ccccc2)n1	none
COCCCNC(=O)c1ccc2c(c1)ncn2-c1ccc(OCc2ccccc2)cc1	none
Cc1ccc(Nc2nc(-c3sc(N)nc3C)cs2)cc1	CBX7 inh 0.38
COc1cccc(CNc2sc3c(c2C(=O)Nc2cc(OC)ccc2OC)CCCC3)c1	none
Cc1csc2ncc(C(=O)Nc3ccc(N(C)C)cc3)c(=O)n12	none
COc1ccc(-c2nc(-c3cccs3)c(-c3cccs3)[nH]2)cc1	none
Cc1ccc(NC(=O)C2CCCN(c3nnc(-n4cccc4)s3)C2)cc1 (stereo unspecified)	none
O=C(Nc1nc2c(Cl)cccc2s1)c1ccc(S(=O)(=O)N2CCCC2)cc1	none
CCOC(=O)c1cnc2ccccc2c1Nc1ccc(C)cc1	none
CCOC(=O)c1cnc2ccc(OCC)cc2c1Nc1ccc2c(c1)OCO2	CBX7 inh 0.422
O=C(Cn1cnc(Cl)c1Cl)NCc1n[nH]c(=O)c2ccccc12	none
CCOc1cccc2sc(NC(=O)c3ccc(S(=O)(=O)N4CCCc5ccccc54)cc3)nc12	none
Clc1ccc2nc(-c3ccccn3)c(Nc3ccc4c(c3)OCO4)n2c1	none
Cc1cccc(OCc2nc(C#N)c(NCc3ccc4c(c3)OCO4)o2)c1	CBX7 inh 0.43
CC(=O)c1cccc(Nc2nc(-c3cccs3)cs2)c1	none
CCOC(=O)CNS(=O)(=O)c1ccc2[nH]cc(C(=O)O)c(=O)c2c1	none
CCOc1ccc(-c2cn(-c3cc(C)cc(C)c3)c(=O)[nH]2)cc1	none
O=C(CSc1n[nH]c(-c2ccccc2)n1)Nc1ccccn1	none
Cc1cccc(-n2c(Cc3cc(=O)[nH]c(=O)[nH]3)nnc2SCc2ccc(Br)cc2)c1	none
Cc1c(C(=O)NCCCN2CCCCCC2)sc2ncn(CC(=O)N3CCCCC3C)c(=O)c12 (stereo unspecified)	none
CCOC(=O)c1cnc2ccc(Cl)cc2c1Nc1ccc(N2CCOCC2)cc1	none
Cc1ccc(C(=O)Nc2ccccc2)cc1S(=O)(=O)N1CCOCC1	none
Cc1ccc(-c2noc(CN(C(=O)c3ccc(F)cc3)C(C)C)n2)cc1	none
COc1ccc(Nc2nc(-c3ccc(Cl)c(Cl)c3)cs2)cc1	none
Cc1c(Cl)cccc1Nc1nnc(C)c(=O)[nH]1	none
COc1ccc(CNc2oc(COc3cccc(C)c3)nc2C#N)cc1	none
Cc1ccn2c(Nc3ccc(F)cc3)c(-c3ccccn3)nc2c1	CBX7 inh 0
CCCCN(C)CCCNC(=O)c1cnn(-c2ccccc2)c1-n1cccc1	none
CC(NC(=O)C1CCN(S(=O)(=O)c2cccc3cccnc23)CC1)c1ccccc1 (stereo unspecified)	none
O=C(c1ccccc1)c1ccc(-c2[nH]c(-c3ccc(Cl)cc3Cl)nc2-c2ccccc2)cc1	none
CCc1nnc(NC(=O)C2CCCN(C(=O)c3cnn(-c4ccccc4)c3-n3cccc3)C2)s1 (stereo unspecified)	none
Cc1oc(-c2ccc(Cl)cc2)nc1CN1CCC(C(=O)NCCCN2CCCCCC2)CC1	none
Cc1ccc(Nc2c(-c3ccsc3)nc3ccc(Br)cn23)cc1	none
O=C(CCc1nc2sc3c(c2c(=O)[nH]1)CCCC3)NCc1ccccn1	CBX7 inh 0.34
CC(C)OCc1ccc(O)c2ncccc12	CBX7 inh 0.0041
Cc1cccc(C)c1Nc1c(-c2ccccn2)nc2ncccn12	CBX7 inh 0.0112
O=C(C1CC(=O)N(c2ccc(F)c(Cl)c2)C1)N1CCCCC1 (stereo unspecified)	none
CCCCN(CC)S(=O)(=O)c1ccc(C(=O)Nc2nnc(C3CC3)o2)cc1	CBX7 inh 0.0365
COc1ccc(CCNC(=O)Cn2ncc3c2-c2ccccc2OC3)cc1OC	none
COc1ccccc1N1CCN(c2ncc(C(=O)N(C)c3ccc(Cl)cc3)c3ccccc23)CC1	none
CCOC(=O)c1sc2ncn(CC(=O)NC3CCCCC3)c(=O)c2c1C	none
CCOc1ccccc1NC(=O)c1cnc(Nc2ccc(OC)cc2)c2ccccc12	none
CCCN1CCCc2cc(CN(CCCOC)C(=O)Nc3ccc(OCC)cc3)ccc21	CBX7 inh 0.233
Cc1ccc(NC(=O)Cn2cnc3sc(C(=O)NCC4CCCO4)c(C)c3c2=O)cc1Cl (stereo unspecified)	none
O=C(Nc1nnc(-c2ccccc2)o1)c1ccc(Br)cc1	CBX7 inh 0.268
O=C1CC(N2CCC(C(O)(c3ccccc3)c3ccccc3)CC2)C(=O)N1c1ccc(Cl)cc1 (stereo unspecified)	none
CCN1CCCc2cc(CN(CCN3CCOCC3)C(=O)Nc3ccc(C)c(C)c3)ccc21	CBX7 inh 0.22
Cc1c(C(=O)O)oc2ccc(S(=O)(=O)N3CCC4(CC3)OCCO4)cc12	none
COc1ccc(Cl)cc1Nc1nc(-c2sc(C)nc2C)cs1	none
O=C(NCC1CCCO1)C(=O)Nc1ccccc1 (stereo unspecified)	none
